The record followed here is the supplement of paper PMC11624193, “Coupling cellular drug-target engagement to downstream pharmacology with CeTEAM” (Nature Communications, 2024).

Counter-ions that a name gives are not always drawn. Unmarked numbers belong to inactive results.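 How the source made its calls: active = log2 fold change beyond 2 SD from the library mean after excluding viability outliers; inactive = within 2 SD.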

For this assay, the target named is PARP1 L713F-nLuc biosensor (HCT116) (UniProt P09874). Description: PARP1 L713F-nLuc/akaLuc ratio relative to DMSO control (biosensor stabilization) (fold change); higher = more PARP1 biosensor stabilization (target engagement / stabilizer), active = hit call of the paper. The note with it: stock concentration (mM; final µM = stock mM x 1): 10; 24 h.
Sequence of PARP1 L713F-nLuc biosensor (HCT116) (P09874 whole entry L713F, looked up): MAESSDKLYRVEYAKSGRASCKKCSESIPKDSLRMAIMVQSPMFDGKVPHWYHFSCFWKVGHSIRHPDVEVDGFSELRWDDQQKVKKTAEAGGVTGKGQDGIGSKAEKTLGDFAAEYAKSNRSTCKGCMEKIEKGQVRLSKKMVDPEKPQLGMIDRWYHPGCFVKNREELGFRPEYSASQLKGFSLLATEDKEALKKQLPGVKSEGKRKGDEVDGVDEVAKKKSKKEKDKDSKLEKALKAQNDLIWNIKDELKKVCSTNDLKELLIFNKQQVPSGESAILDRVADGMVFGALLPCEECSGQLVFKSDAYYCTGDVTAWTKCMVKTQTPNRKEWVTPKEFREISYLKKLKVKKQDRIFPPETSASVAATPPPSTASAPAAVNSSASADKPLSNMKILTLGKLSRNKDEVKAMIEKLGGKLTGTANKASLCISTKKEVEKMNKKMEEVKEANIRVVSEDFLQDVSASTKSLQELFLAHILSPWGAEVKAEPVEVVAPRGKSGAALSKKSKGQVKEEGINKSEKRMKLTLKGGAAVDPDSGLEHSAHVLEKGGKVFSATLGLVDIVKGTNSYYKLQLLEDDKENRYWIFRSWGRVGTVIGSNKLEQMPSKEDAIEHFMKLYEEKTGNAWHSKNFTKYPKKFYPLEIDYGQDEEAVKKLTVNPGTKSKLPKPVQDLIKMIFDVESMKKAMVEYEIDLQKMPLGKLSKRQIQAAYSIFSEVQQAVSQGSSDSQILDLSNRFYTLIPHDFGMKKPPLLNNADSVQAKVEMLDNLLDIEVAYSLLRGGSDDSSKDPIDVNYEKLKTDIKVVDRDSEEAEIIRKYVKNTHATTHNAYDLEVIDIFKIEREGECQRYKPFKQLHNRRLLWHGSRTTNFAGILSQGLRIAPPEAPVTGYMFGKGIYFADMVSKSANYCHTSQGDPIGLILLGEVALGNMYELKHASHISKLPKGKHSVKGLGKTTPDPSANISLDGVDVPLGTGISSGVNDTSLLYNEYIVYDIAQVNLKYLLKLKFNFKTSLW
With `Cc1cc2c(F)c(Oc3ncnn4cc(OC[C@@H](C)O)c(C)c34)ccc2[nH]1`, the “PARP1 L713F-nLuc/akaLuc ratio” value is 0.898.
Regarding `CCCS(=O)(=O)N[C@H]1C[C@@H](N(C)c2ncnc3[nH]ccc23)C1` [Abrocitinib], the “PARP1 L713F-nLuc/akaLuc ratio” value was 0.869.
With `COc1cc2ncnc(Nc3ccc(NC(=O)c4ccccc4)cc3)c2cc1OC` [Aurora kinase inhibitor-2] the figure was 1.35; with `O=C1CCc2c(ccc3ccccc23)O1` [Splitomicin], 0.895.
In the case of `CC(C)(CCCCCC(O)CCCCCC(C)(C)C(=O)O)C(=O)O` [Bempedoic acid], the “PARP1 L713F-nLuc/akaLuc ratio” value is 1.02.
`O=C(c1cccc(Cl)c1F)N1CCN(Cc2cccc(Nc3nccs3)n2)CC1`: the “PARP1 L713F-nLuc/akaLuc ratio” value was 1.61.
With `CS(=O)(=O)CCNCc1ccc(-c2ccc3ncnc(Nc4ccc(OCc5cccc(F)c5)c(Cl)c4)c3c2)o1` [Lapatinib] the figure was 0.617; with `CNCc1ccc(-c2[nH]c3cc(F)cc4c3c2CCNC4=O)cc1` [Rucaparib], 5.36 (active).
`Cc1ccc(C(=O)Nc2cccc(C(F)(F)F)c2)cc1Nc1nc(-c2cccnc2)nc2c1cnn2C`: the “PARP1 L713F-nLuc/akaLuc ratio” value is 0.656.
On to `COc1ccc2[nH]cc(/C=C3\C(=O)Nc4ccc(NC(=O)CCN5CCCCC5)cc43)c2c1`, for which the “PARP1 L713F-nLuc/akaLuc ratio” value was 0.931.
Regarding `Cn1cc(C(N)=O)ccc1=O` [Nudifloramide], the “PARP1 L713F-nLuc/akaLuc ratio” value is 0.909.
`Cc1cc(Nc2cc(CN3CCOCC3)c3nc(C)c(Cc4ccc(Cl)cc4F)n3n2)n[nH]1`: the “PARP1 L713F-nLuc/akaLuc ratio” value was 1.18.
As for `CC#CC(=O)N1CCC[C@H]1c1nc(-c2ccc(C(=O)Nc3ccccn3)cc2)c2c(N)nccn12` [Acalabrutinib (ACP-196)], the “PARP1 L713F-nLuc/akaLuc ratio” value was 1.28.
`CC(C(=O)Nc1cccc(/N=C/c2c(O)ccc3ccccc23)c1)c1ccccc1` (configuration not stated) [Salermide]: the “PARP1 L713F-nLuc/akaLuc ratio” value is 0.605.
Then `CC(C)Oc1ccc(-c2c[nH]cc2CN(C)CCN)cc1`, with 1.38; and `O=C(O)Cn1nnc(-c2ccc(CN(CCCCOc3ccc(CN4CCCC4)cc3)CCc3ccccc3)cc2)n1`, with 1.04; and `COc1cc2c(Nc3ccc(NC(=O)c4ccccc4)cc3)ncnc2cc1OCCCN1CCOCC1`, with 0.809.
With `CCS(=O)(=O)N1CC(CC#N)(n2cc(-c3ncnc4[nH]ccc34)cn2)C1` [Baricitinib (phosphate)], the “PARP1 L713F-nLuc/akaLuc ratio” value was 1.19.
Then `O=C(Nc1cccc(Nc2nccc(Nc3cccc(C(F)(F)F)c3)n2)c1)C1CC1` [Aurora kinase inhibitor-3], with 1.49; and `N=C(NOCC(O)CN1CCCCC1)c1cccnc1` (configuration not stated), with 0.933; and `CC(C)NC[C@@H](C(=O)N1CCN(c2ncnc3c2[C@H](C)C[C@H]3O)CC1)c1ccc(Cl)cc1` [Ipatasertib (GDC-0068)], with 0.669.
For the compound `CO[C@@]12[C@H](COC(N)=O)C3=C(C(=O)C(C)=C(N)C3=O)N1C[C@@H]1N[C@@H]12` [Mitomycin C], the “PARP1 L713F-nLuc/akaLuc ratio” value was 1.07.
Turning to `C[C@@H](Oc1cc(-n2cnc3ccc(CN4CCN(C)CC4)cc32)sc1C(N)=O)c1ccccc1C(F)(F)F`, the “PARP1 L713F-nLuc/akaLuc ratio” value was 0.601.
As to `CO[C@H]1C[C@@H]2CC[C@@H](C)[C@@](O)(O2)C(=O)C(=O)N2CCCC[C@H]2C(=O)O[C@H]([C@H](C)C[C@@H]2CC[C@@H](OP(C)(C)=O)[C@H](OC)C2)CC(=O)[C@H](C)/C=C(\C)[C@@H](O)[C@@H](OC)C(=O)[C@H](C)C[C@H](C)/C=C/C=C/C=C/1C` [Ridaforolimus (Deforolimus, MK-8669)], the “PARP1 L713F-nLuc/akaLuc ratio” value was 1.7.
Then `Cc1ccc(NC(=O)c2ccc(CN3CC[C@H](N(C)C)C3)c(C(F)(F)F)c2)cc1Nc1nccc(-c2cncnc2)n1` [Bafetinib (INNO-406)], with 0.726; and `N#CCNC(=O)c1ccc(-c2ccnc(Nc3ccc(N4CCOCC4)cc3)n2)cc1` [Momelotinib], with 0.661.
On to `Nc1ncnc2c1ncn2[C@@H]1O[C@H](C(=O)N2CCN(CC(=O)Nc3cccc4c3CNC4=O)CC2)[C@@H](O)[C@H]1O` [EB-47 (dihydrochloride)], for which the “PARP1 L713F-nLuc/akaLuc ratio” value was 0.793.
With `CC(=O)O[C@@H]1CC[C@@]2(C)[C@@H](CC[C@]3(C)[C@@H]2C(=O)C=C2[C@@H]4[C@@H](C)[C@H](C)CC[C@]4(C)CC[C@]23C)[C@@]1(C)C(=O)O` the figure was 1.18.
With `Cc1ccc(Nc2nccc(N(C)c3ccc4c(C)n(C)nc4c3)n2)cc1S(N)(=O)=O` [Pazopanib] the figure was 1.33; with `Cc1nc(N)nc(N)c1-c1ccc(Cl)c(Cl)c1` [Metoprine], 0.685.
For the compound `COc1nc(Nc2cc(S(C)(=O)=O)ccc2N[C@@H](c2cccc3c2OC(F)(F)O3)c2ncccc2Cl)nc(N2CCNCC2)n1`, the “PARP1 L713F-nLuc/akaLuc ratio” value was 0.707.
Take `Cc1cnc(-c2ccccc2C(C)C)nc1NCc1ccc(-n2ccnn2)cc1`: the “PARP1 L713F-nLuc/akaLuc ratio” value was 0.718.
In the case of `CCN(c1cc(-c2ccc(CN3CCOCC3)cc2)cc(C(=O)NCc2c(C)cc(C)[nH]c2=O)c1C)C1CCOCC1` [Tazemetostat], the “PARP1 L713F-nLuc/akaLuc ratio” value was 0.962.
As to `Cn1cncc1[C@@](N)(c1ccc(Cl)cc1)c1ccc2c(c1)c(-c1cccc(Cl)c1)cc(=O)n2C` [Tipifarnib], the “PARP1 L713F-nLuc/akaLuc ratio” value is 0.456.
`O=C(NNS(=O)(=O)c1ccccc1)c1cc(-c2ccnnc2)ccc1F`: the “PARP1 L713F-nLuc/akaLuc ratio” value was 1.16.
In the case of `CC[C@H](C)C(=O)O[C@H]1C[C@@H](C)C=C2C=C[C@H](C)[C@H](CC[C@@H]3C[C@@H](O)CC(=O)O3)[C@H]21` [Lovastatin], the “PARP1 L713F-nLuc/akaLuc ratio” value is 0.643.
For `C[C@H](Nc1cc(-c2cnn(C)c2)cc(Nc2cnccn2)n1)c1ccc(F)cc1` [Ilginatinib (maleate)], the “PARP1 L713F-nLuc/akaLuc ratio” value was 0.614.
